# Molecular target: ABCD4
# Assay: pooled miR-30 sensor sort-seq; sequence = guide strand
# Conditions: shRNA
# Note: reference of the scale not given here.
row,Sequence,sensor-assay potency score (higher = more potent)
1,TAGAAGAGTCGGGCAAAGGAGA,-1.06
2,TGCGATGACAACGTAACTCAGG,-0.631
3,TAGTAGACGAGGGTGAACGGGG,-0.612

# Molecular target: ABCG2
# Assay: as above
# Conditions: shRNA
row,Sequence,sensor-assay potency score (higher = more potent)
1,TTGAAGACTGTGATCTTCTTCT,0.497
2,TTCTATGAGTGGCTTATCCTGC,-0.526
3,TTTAAAGTCTTCTTCTCTGTTT,-0.358
4,TATAATACTTGGTAACATCCTC,0.377
5,TTACCAAATATTCTTCGCCAGT,-1.15
6,TAATATTTCTTTCTCAACTGGT,0.563
7,AACATCATCTTGTACCACGTAA,-0.468
8,TGAGATTGACCAACAGACCTGA,0.275
9,TTTGTCTCTTTGTAGAAGGAGG,-1.31
10,TAACTCTTGAATGACCCTGTTA,-0.548
11,TTCAGCTTTTGTCTCTTTGTAG,-0.298
12,TACGACTGTGACAATGATCTGA,0.524

# Molecular target: ABHD14A
# Assay: as above
# Conditions: shRNA
row,Sequence,sensor-assay potency score (higher = more potent)
1,TGCATTGCGTAGCTTCACCACA,-1.6
2,TCCATGAAGCAGCACCACCTCC,-1.75
3,TAGCTTCACCACAGAGTGGTTG,-1.24
4,TCGAGCCAGGATGTGGTCCAGC,-1.4
5,TGAGTGGGAGCACCTCGCGGTA,-1.68
6,TTGCGTAGCTTCACCACAGAGT,0.297
7,GAGGTCTGTACCACAGTCGGGC,-1.45
8,ATGGCCTGCATTGCGTAGCTTC,-1.76
9,TTGAGTGGGAGCACCTCGCGGT,0.0609
10,TCTGTGACAGTAGCTGCAGTGT,-1.16
11,TAAGGGTTGGAGTCTTCACAGC,-1.08

# Molecular target: ABHD14B
# Assay: as above
# Conditions: shRNA
row,Sequence,sensor-assay potency score (higher = more potent)
1,ATAGTTGGCAGCATTGATTTTG,-0.758
2,AAAGCTGGTCTGACCCATGGGG,-0.273
3,TGGACTGATCACAACCGGGGGG,-0.281
4,TTCAGGTGCTCAAAGCTGGTCT,-0.558
5,CTGGTCTCCATATACAATCAGA,-2.16
6,TTTGTCCAGGTAACAGGGGTGC,-1.14
7,TGGTTTGTCCAGGTAACAGGGG,-0.958
8,TTGATTTTGTCAGTGCAGATGG,-0.728
9,TAGTTGGCAGCATTGATTTTGT,-0.754
10,TCCATATACAATCAGAGCTGGA,-1.62
11,TTCTGCCAGGTCTCGGAGGAGA,-1.13
12,TGCTTCAGGTGCTCAAAGCTGG,-0.768

# From the OligoGym collection
